KCNH2 3.1 inh: qHTS for Inhibitors of KCHN2 3.1: Mutant qHTS. activity change, % (tested at about 1.8 µM). Potassium voltage-gated channel subfamily H member 2, brain isoform KCNH2 3.1 (human). AID 720553, 2013. 0.95% of 340,000 active. U2OS KCNH2 3.1, thallium flux FluxOr; hits give low values;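 active means maximum activity change below -70%; inconclusive means maximum activity change from -70% to -50%; inactive means maximum activity change above -50%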;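 further: thallium influx rate constant from kinetic fluorescence after stimulation buffer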
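We transduce U2OS cells with the mutant 3.1 virus, culture them overnight, load FluxOr with Red40 quencher for 45 min, then add stimulation buffer and read kinetically for 2 min to derive a normalized rate constant.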
TRPV1 potentiator: HTS Assay for Compounds that Act as Potentiators of the Vanilloid Receptor 1. TRPV1-expressing cells, Fluo-8 calcium influx, capsaicin EC20 potentiation. potentiation, % at 8.33 µM. 0.02% of 320,000 active. AID 540277, 2011; in the data active means potentiation above about 80%; inconclusive means between about 30% and that limit
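TRPV1-expressing cells were cultured overnight at 35.5C and loaded with Fluo-8 calcium dye for 40 to 90 min at room temperature. After a 10 s baseline, compound was added and calcium influx was read kinetically for 3 min (ex 480/em 520 nm).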
TRPV1 ag: HTS Assay for Compounds that Act as Agonists of the Vanilloid Receptor 1; Transient receptor potential cation channel subfamily V member 1 (Homo sapiens), Q8NER1; TRPV1-expressing cells, Fluo-8 calcium influx, agonist mode; activation, % at 8.33 µM; 0.19% of 320,000 active; in the data active means activation above about 80%; inconclusive means between about 30% and that limit
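Cells expressing TRPV1 were dye-loaded with Fluo-8 and read kinetically: 10 s baseline, 3 min after compound (agonist portion), then 2 min after EC20 capsaicin (allosteric enhancer portion). Calcium-bound dye fluorescence at 480/520 nm.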
hERG WT inh: qHTS for Inhibitors of KCHN2 3.1: Wildtype qHTS; U2OS, BacMam KCNH2, thallium flux FluxOr; hits give low values; activity change, % at 1.84 µM; 0.37% of 340,000 active;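 active means maximum activity change below -70%; inconclusive means maximum activity change between -70% and -50%; inactive means maximum activity change above -50%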
Target sequence (Q12809 whole entry, looked up): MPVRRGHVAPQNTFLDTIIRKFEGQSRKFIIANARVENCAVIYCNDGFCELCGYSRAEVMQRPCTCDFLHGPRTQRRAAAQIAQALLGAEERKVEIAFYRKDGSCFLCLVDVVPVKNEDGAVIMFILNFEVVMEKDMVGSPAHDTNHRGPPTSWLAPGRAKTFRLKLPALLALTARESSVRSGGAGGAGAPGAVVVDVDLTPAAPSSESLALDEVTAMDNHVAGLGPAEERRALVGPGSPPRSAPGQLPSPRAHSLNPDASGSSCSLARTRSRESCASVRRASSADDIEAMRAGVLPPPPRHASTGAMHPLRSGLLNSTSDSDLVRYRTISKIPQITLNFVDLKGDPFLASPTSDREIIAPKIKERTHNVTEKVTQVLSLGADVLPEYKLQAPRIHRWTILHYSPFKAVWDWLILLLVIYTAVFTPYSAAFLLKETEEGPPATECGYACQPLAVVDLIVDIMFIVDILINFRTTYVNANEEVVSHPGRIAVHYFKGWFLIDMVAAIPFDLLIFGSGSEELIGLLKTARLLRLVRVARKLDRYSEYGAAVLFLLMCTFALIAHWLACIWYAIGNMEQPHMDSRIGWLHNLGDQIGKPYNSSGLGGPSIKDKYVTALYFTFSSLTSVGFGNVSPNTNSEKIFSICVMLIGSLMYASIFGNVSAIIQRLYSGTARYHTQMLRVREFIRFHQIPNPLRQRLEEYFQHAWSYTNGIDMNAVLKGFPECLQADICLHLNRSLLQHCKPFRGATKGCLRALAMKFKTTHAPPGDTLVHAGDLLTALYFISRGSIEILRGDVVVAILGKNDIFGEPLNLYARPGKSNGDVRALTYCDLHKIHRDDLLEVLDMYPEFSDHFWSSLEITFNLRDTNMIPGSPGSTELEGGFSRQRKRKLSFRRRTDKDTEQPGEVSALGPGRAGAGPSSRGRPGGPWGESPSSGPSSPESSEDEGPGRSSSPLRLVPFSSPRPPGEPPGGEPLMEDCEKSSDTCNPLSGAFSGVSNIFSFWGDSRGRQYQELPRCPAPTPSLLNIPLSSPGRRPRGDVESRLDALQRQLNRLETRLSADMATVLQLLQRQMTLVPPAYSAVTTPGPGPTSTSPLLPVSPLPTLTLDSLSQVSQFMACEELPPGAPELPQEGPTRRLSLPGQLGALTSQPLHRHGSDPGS
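U2OS cells were transduced with wild-type KCNH2 virus (2.03 x 10^8 / mL) for 4 h at room temperature, then cultured overnight at 37 C. Thallium flux was read with FluxOr dye. Rate constants were normalized to DMSO controls.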
Each line names hits and unclear results; the compound was inactive in the other large screens. In the library only some 1.3% were active in any assay of this set; here they are far more common.

O=C(NC1CCCC1)C(c1ccccn1)N(C(=O)c1csnn1)c1ccccc1F (stereo unspecified)	none
CC(C)(O)C(=O)NNC(=S)Nc1cccc(C(F)(F)F)c1	KCNH2 3.1 inh -94
CCOC(=O)C1(CCc2ccccc2)CCN(C2Cc3ccccc3C2)CC1	KCNH2 3.1 inh -79, hERG WT inh inconclusive
COc1ccccc1Nc1nc(N)nc(CN2CCN(c3ccccc3F)CC2)n1	none
O=C(NN1C(=O)NC2(CCCCC2)C1=O)c1ccc(Cl)c(Cl)c1	none
C#CCOCCOCCOCCNc1nc(N2CCN(C(=O)[C@H](CCCCN)n3cc(CC(C)O)nn3)CC2)nc(N2CCN(C(=O)[C@H](CCCCN)n3cc(CC(C)O)nn3)CC2)n1 (stereo partly specified)	KCNH2 3.1 inh -76
COc1ccc(CN2CCN(CC(=O)Nc3ccccc3C(=O)NC3CC3)CC2)cc1F	KCNH2 3.1 inh -104, hERG WT inh -93
COc1ccc(N2CCN(C(=O)C(Cc3ccccc3)NC(=O)c3ccccc3)CC2)cc1 (stereo unspecified)	none (no result: TRPV1 potentiator, TRPV1 ag)
CCN1CCN(c2ccc(S(=O)(=O)N3CCOCC3)cc2NC(=O)/C=C/c2ccc([N+](=O)[O-])cc2)CC1	KCNH2 3.1 inh -75
O=C(NC1CC2CCCC(C1)N2S(=O)(=O)c1ccccc1)c1ccccc1 (stereo unspecified)	TRPV1 ag inconclusive
CCCN1CCC(=O)N([C@H](CSc2ccc(Br)cc2)c2ccccc2)CC1	KCNH2 3.1 inh -116, hERG WT inh -130
O=C1CCN(Cc2ccc(O)cc2)CCN1[C@H](CO)c1ccccc1	KCNH2 3.1 inh -118
Cc1cccc(-c2nn(-c3ccccc3)cc2C(=O)N(C)CC(=O)Nc2ccc(N3CCOCC3)cc2)c1	none
Cc1ccc2c(c1)N(C(=O)CCC(=O)NCCCN1CCN(C)CC1)CCO2	none
CCOC(=O)C1CCN(C(=O)c2c(-c3ccccc3)noc2C)CC1	KCNH2 3.1 inh -75
Cc1nonc1C1CCCN1Cc1nc(-c2ccccc2Cl)oc1C (stereo unspecified)	KCNH2 3.1 inh -94
O=C(Nc1ccccc1)c1cc2ccccc2o1	TRPV1 ag inconclusive
CC(CN1CCN(CCOCCO)CC1)CN1c2ccccc2Sc2ccc(Cl)cc21 (stereo unspecified)	KCNH2 3.1 inh -102 (no result: TRPV1 potentiator, TRPV1 ag)
COc1ccc(CN2CCN(Cc3cc4ccccc4o3)CC2CCO)cc1C (stereo unspecified)	KCNH2 3.1 inh -71
CC(=O)N1c2ccc(S(=O)(=O)N(C)C3CCCCC3)cc2CC1C (stereo unspecified)	none
CCOc1ccc(CN2CCN(Cc3cc4ccccc4o3)CC2CCO)cc1 (stereo unspecified)	KCNH2 3.1 inh -107
Cc1cccc(CCN(CC(=O)NCc2ccc(F)cc2)C(=O)c2csnn2)c1	KCNH2 3.1 inh -107.7
Cc1ccc(CNC(=O)CCc2c(C)nc3c(c(C)nn3-c3ccc(C)cc3)c2C)cc1	TRPV1 ag inconclusive
O=C(c1cc(COc2c(F)cccc2F)on1)N1CCN(C2CCCCC2)CC1	KCNH2 3.1 inh -81
CC(C)c1csc(CN2CCN(Cc3ccccc3)C(CCO)C2)n1 (stereo unspecified)	none
O=C(OCC(=O)N1CCCC1)c1cnc(Cl)c(Cl)c1	none (no result: TRPV1 potentiator, TRPV1 ag)
COc1ccccc1NC(=S)N(Cc1ccccc1)Cc1ccccn1	none
O=C(CCCC(=O)N1CCN(c2ccc([N+](=O)[O-])cc2)CC1)c1ccccc1	KCNH2 3.1 inh -95, hERG WT inh -88
CC(=O)Nc1cccc(C(=O)/C=C/c2ccc(N(C)C)cc2)c1	TRPV1 ag 80
C[C@H](NC(=O)CCCOc1ccc(Cl)cc1Cl)c1nnc2ccccn12	none
FC(F)(F)Oc1ccc(Nc2nc(N3CCOCC3)nc(N3CCOCC3)n2)cc1	KCNH2 3.1 inh -77
ON=C(c1ccccc1)c1ccc2c3c(cccc13)CC2	none (no result: TRPV1 potentiator, TRPV1 ag)
COc1cc(C)ccc1OCc1cc(C(=O)NC(c2ccccn2)C(F)(F)F)no1 (stereo unspecified)	KCNH2 3.1 inh -87 (no result: TRPV1 potentiator, TRPV1 ag)
COc1ccc(CC(=O)c2ccc(OC3OC(CO)C(O)C(O)C3O)cc2O)cc1 (stereo unspecified)	hERG WT inh -95
COc1cccc(OCc2cc(C(=O)N3CCN(C)C(c4ccccc4)C3)no2)c1 (stereo unspecified)	TRPV1 ag inconclusive
CN1CCN(c2ccc(NC(=O)c3ccc(Br)o3)cc2)CC1	none
CSc1ccccc1NC(=O)c1ccco1	hERG WT inh -281.1
CC12COC3(C(=O)Nc4ccc5ccccc5c4)CC1CCC32C (stereo unspecified)	TRPV1 ag inconclusive
CCCCc1ccc(NC(=O)Nc2cccnc2)cc1	TRPV1 ag 85
CCOC(=O)c1c(CSC(=N)N)n(-c2ccccc2)c2cc(Br)c(OC(C)=O)cc12	KCNH2 3.1 inh inconclusive
CN(C)CC(O)c1ccc(C=Cc2ccc(Cl)cc2)cc1 (stereo unspecified)	KCNH2 3.1 inh -110.4 (no result: TRPV1 potentiator, TRPV1 ag)
CCn1nnnc1-c1ccc(OC)c(S(=O)(=O)Nc2ccc(S(N)(=O)=O)cc2)c1	none
c1ccc(NC2=NCCN2CCC2CCCCC2)cc1	none
COc1ccccc1Oc1nnnn1-c1ccc(C(N)=O)cc1	KCNH2 3.1 inh -85
CC1Cc2cc(S(=O)(=O)NCCC(=O)NCc3ccc(F)cc3)ccc2N1C(=O)C1CC1 (stereo unspecified)	hERG WT inh -87
CCCNC(=O)c1ccc(N2CCC3(CC2)CC(c2ccccc2)=NO3)c(NC(=O)Cc2ccc(F)cc2)c1	KCNH2 3.1 inh -77, hERG WT inh inconclusive
C/C(=N\NC(=O)c1n[nH]c2c1CCC2)c1cccs1	KCNH2 3.1 inh -118.3
COc1ccc(CNC(=O)CCCn2ncn3c(cc4occc43)c2=O)cc1	KCNH2 3.1 inh -114
Cn1cc(-c2cccc(C(F)(F)F)c2)cc(C#N)c1=O	none
CCCCNC(=O)CCc1c(C)nc2c(c(C)nn2-c2ccccc2)c1C	TRPV1 ag 94
Cc1cc(C)n(S(=O)(=O)/C=C/c2ccccc2)n1	hERG WT inh -88
Cc1cc(C)n2c(Br)c(CSc3nc4ccccc4s3)nc2n1	KCNH2 3.1 inh -78
COC(=O)c1ccc(C(=O)N2CCCC(Nc3ccc(C(C)C)cc3)C2)nc1 (stereo unspecified)	TRPV1 ag 83
COc1ccc(NC(=O)N(C)[C@H]2C[C@H]3c4[nH]c5ccccc5c4CCN3C[C@H]2[C@H](C)O)cc1	none (no result: TRPV1 potentiator, TRPV1 ag)
CCn1nnnc1-c1ccc(OC)c(S(=O)(=O)Nc2ccccc2OC)c1	hERG WT inh -78 (no result: TRPV1 potentiator, TRPV1 ag)
COc1ccc(OC)c(C(=O)NC(CC(N)=O)c2ccc(N3CCN(c4ccc(F)cc4)CC3)c([N+](=O)[O-])c2)c1 (stereo unspecified)	none
Cc1ccc(S(=O)(=O)CC(CN2CCOCC2)N2CCOCC2)cc1 (stereo unspecified)	none
COc1cc2c(cc1OC)CN(C(=O)CN1CCN(S(=O)(=O)c3ccc(C)c(C)c3)CC1)CC2	none
O=C(CC1S/C(=N\S(=O)(=O)c2ccccc2)N(c2ccccc2)C1=O)Nc1ccc(F)cc1 (stereo unspecified)	KCNH2 3.1 inh -80
N#Cc1ncc(Cc2ccccc2)nc1C#N	none
CN(C)CCCN(C(=O)c1ccc(S(=O)(=O)N(C)C2CCCCC2)cc1)c1nc2ccc(F)cc2s1	none
Cc1ccc(CNC(=O)C2CCCN(S(=O)(=O)c3ccc(-n4cnnn4)cc3)C2)cc1 (stereo unspecified)	none
Cc1ccsc1C(=O)NN=C1CCCCCC1	none
Cc1cc(C)c(C#N)c(SCC(=O)NC(C)(C)C)n1	KCNH2 3.1 inh -84
CCC(=O)n1nc(-c2cccnc2)nc1NCc1ccccc1	none
O=C(NC1CCN(C(=O)Nc2cccc(Cl)c2)CC1)C1CCCCC1	KCNH2 3.1 inh -72.8

Assay outcomes from PubChem BioAssay.
